High-throughput results as filed in PubChem BioAssay.
CHOP inh = inhibitors of CHOP promoter induction, primary screen, cell-based, unfolded protein response, luciferase reporter; CHO-K1 CHOP-promoter luciferase, tunicamycin-induced, 15-18 h; inhibition, % at 10 µM; hit rate 3.8% among 220,000;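 active = compounds that reduced the stress-induced luciferase reporter signal by more than about 70% of percent inhibition, limit read from the data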
WT yeast gro inh = growth inhibition of WT strain, primary screen, mitochondrial fusion inhibitor project, WT and mutant strains, chemical genetic; inhibition, % at 10 µM; mitochondrial fusion phenotypic screen; hit rate 2.1% among 190,000; AID 1362, 2008; in the data active = inhibition above about 58%; tested in S. cerevisiae
Lmaj promast = Leishmania major promastigote growth inhibition, primary screen | Leishmania major promastigotes, resazurin fluorescence viability | inhibition, % at 10 µM | hit rate 9% among 200,000; in the data active = inhibition above about 50%;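 also: promastigotes grown with compound for 44 hours at 28 °C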
RAM inhibit = inhibitors of the yeast RAM network, primary screen, dse1pr::URA3 reporter, 5-FOA selection | hit rate 1.8% among 190,000 | inhibition, % at 50 µM | AID 868, 2007 | S. cerevisiae dse1pr::URA3 reporter, 5-FOA growth OD615, 2 d; analog-sensitive cbk1-as2 kinase mutant strain;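 active = inhibition above a set limit, 3 SD over mean compound inhibition, cut at about 8.4% in these data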;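 also: inhibition rescues growth on 5-FOA so higher OD means more RAM inhibition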
A number is an active result. Only some compounds are listed: those with a hit (about 13% of all), similar ones and a draw of the others.

Screening CC(=O)c1cnc(N(C)C)s1 returned CHOP inh inactive, WT yeast gro inh inactive, Lmaj promast inactive and RAM inhibit inactive.
`CC(C)(C)[C@@H]1C=C(C(=O)Nc2ccccc2)O[C@H](OCc2ccc(CO)cc2)C1` gave CHOP inh inactive, WT yeast gro inh inactive, Lmaj promast 99 and RAM inhibit 8.5.
`CCN(CC)c1ccc(S(=O)(=O)Nc2cc(Cl)ccc2Cl)cc1NC(=S)NC(=O)C1CCCC1` gave CHOP inh inactive, WT yeast gro inh inactive, Lmaj promast 56 and RAM inhibit inactive.
Screening CCc1ccc(-n2cc(-c3ccc(F)cc3)[n+]3c2SCCC3)cc1 returned CHOP inh inactive, WT yeast gro inh inactive, Lmaj promast 100.5 and RAM inhibit inactive.
CCC1CCCCN1C(=O)CCc1nnc(C2CCCCC2)o1 (stereo unspecified) was read as CHOP inh inactive, WT yeast gro inh inactive, Lmaj promast inactive and RAM inhibit inactive.
Screening CCOC(=O)c1c(C)nc2sc3c(c2c1-c1ccc(OC)cc1)NC(c1ccc(OC)cc1)NC3=O (stereo unspecified) returned CHOP inh inactive, WT yeast gro inh inactive, Lmaj promast inactive and RAM inhibit inactive.
Cc1ccsc1C(=O)N(c1nc2ccccc2s1)c1c(C)cccc1C was read as CHOP inh inactive, Lmaj promast 100.3 and RAM inhibit inactive.
`CN(C)CCCN(C(=O)c1sc2ccccc2c1Cl)c1nc2ccc(F)cc2s1` gave CHOP inh inactive, WT yeast gro inh 64, Lmaj promast 72 and RAM inhibit inactive.
`O=c1oc2ccccc2cc1-c1nc2c(s1)CCc1ccccc1-2` gave CHOP inh inactive, WT yeast gro inh inactive, Lmaj promast inactive and RAM inhibit inactive.
Cc1ccc2c(c1)-c1c(ssc1=S)C(C)(C)N2C(=O)c1ccco1 was read as CHOP inh inactive, WT yeast gro inh inactive, Lmaj promast inactive and RAM inhibit inactive.
For CNC(=O)c1nn(-c2ccccc2)ccc1=O the results were CHOP inh inactive, WT yeast gro inh inactive, Lmaj promast inactive and RAM inhibit inactive.
Screening Cc1ccc(C#CC[N+]2(CC#Cc3ccc(C)cc3)CCCCC2)cc1 returned CHOP inh inactive, WT yeast gro inh inactive, Lmaj promast 100 and RAM inhibit inactive.
O=C1CCCC2=C1C(c1ccc(Cl)cc1)C1C(=O)c3ccccc3C1=N2 (stereo unspecified) was read as CHOP inh inactive, WT yeast gro inh inactive, Lmaj promast 57 and RAM inhibit inactive.
Screening Cn1c(N)c(S(=O)(=O)N2CCN(Cc3ccccc3)CC2)c(=O)n(C)c1=O returned CHOP inh inactive, WT yeast gro inh inactive, Lmaj promast inactive and RAM inhibit inactive.
O=C(NC(=S)NCCN1CCOCC1)c1ccccc1Br was read as CHOP inh inactive, WT yeast gro inh inactive, Lmaj promast inactive and RAM inhibit inactive.
O=C(COc1ccccc1)Nc1ccc2c(c1)Cc1cc(NC(=O)COc3ccccc3)ccc1-2 was read as CHOP inh inactive, WT yeast gro inh inactive, Lmaj promast inactive and RAM inhibit inactive.
`Cc1c(C#N)c(N=CN(C)C)c(C(=O)c2ccc(Br)cc2)n1-c1ccccc1` gave CHOP inh inactive, WT yeast gro inh inactive, Lmaj promast 100 and RAM inhibit inactive.
For CC(=O)c1cccc(NC(=O)CN(C)Cc2ccc(OC(F)F)cc2)c1 the results were CHOP inh inactive.
Screening COCCOc1cc2ncnc(N3CCC(C(=O)O)CC3)c2cc1OCCOC returned CHOP inh inactive.
`CCCCCNCc1ccc(OCc2ccc(Cl)nc2)c(OC)c1` gave CHOP inh inactive, WT yeast gro inh inactive, Lmaj promast 99.6 and RAM inhibit inactive.
CCOc1ccc2oc(C(=O)NC3CCN(Cc4ccccc4)CC3)c(C)c2c1 was read as CHOP inh inactive, WT yeast gro inh inactive, Lmaj promast 83 and RAM inhibit inactive.
COc1cc(/C=C/[N+](=O)[O-])ccc1OCc1cccc(C(=O)O)c1 was read as CHOP inh 77.1, WT yeast gro inh inactive, Lmaj promast inactive and RAM inhibit inactive.
For CCCC(=O)NC(c1ccco1)c1c(O)ccc2ccccc12 (stereo unspecified) the results were CHOP inh inactive, WT yeast gro inh inactive, Lmaj promast 57 and RAM inhibit inactive.
COc1ccc(C2CCN(CC(=O)N(C)C)CC2O)cc1 (stereo unspecified) was read as CHOP inh inactive, WT yeast gro inh inactive, Lmaj promast inactive and RAM inhibit inactive.
For Fc1ccc(N2CCN(c3nc(CN4CCOCC4)nc4scc(-c5ccccc5)c34)CC2)cc1 the results were CHOP inh inactive, WT yeast gro inh 78, Lmaj promast 67 and RAM inhibit inactive.
CC(=O)Nc1nc(-c2cccs2)cs1 was read as CHOP inh inactive, WT yeast gro inh inactive, Lmaj promast inactive and RAM inhibit inactive.
CCCN(CCC)C(=O)CC(c1ccccc1)c1cc(Br)ccc1O (stereo unspecified) was read as CHOP inh 92, WT yeast gro inh 76, Lmaj promast inactive and RAM inhibit 9.2.
For Cc1ccc(-c2nn3c(C)nnc3c3ccccc23)cc1S(=O)(=O)NCCO the results were CHOP inh inactive, WT yeast gro inh inactive, Lmaj promast inactive and RAM inhibit inactive.
`CSc1ccc(/C=C(\C#N)C(=O)NC2CCCCC2)cc1` gave CHOP inh inactive, WT yeast gro inh inactive, Lmaj promast inactive and RAM inhibit inactive.
For CCC/C(O)=C1\C(=O)CC(c2ccccc2)CC1=NCCc1c(C)[nH]c2ccc(C)cc12 (stereo unspecified) the results were CHOP inh inactive, WT yeast gro inh inactive, Lmaj promast 58 and RAM inhibit inactive.
For COc1ccc2c(C)cc(SCC(=O)N(C)C3CCS(=O)(=O)C3)nc2c1 (stereo unspecified) the results were CHOP inh inactive, WT yeast gro inh inactive, Lmaj promast inactive and RAM inhibit inactive.
For O=C(COC(=O)c1cccc(NS(=O)(=O)c2ccc(F)c(F)c2)c1)NC(=O)NC1CCCC1 the results were CHOP inh inactive, WT yeast gro inh inactive, Lmaj promast inactive and RAM inhibit inactive.
O=C(CCNc1ccc(Cl)c(C(F)(F)F)c1)c1ccco1 was read as CHOP inh inactive, WT yeast gro inh inactive, Lmaj promast inactive and RAM inhibit inactive.
For COc1cc(NC(=O)C(C)C)ccc1NC(=O)c1ccco1 the results were CHOP inh inactive, WT yeast gro inh inactive, Lmaj promast inactive and RAM inhibit inactive.
Cc1cccc(C)c1Nc1c(-c2ccsc2)nc2ncccn12 was read as CHOP inh inactive, WT yeast gro inh inactive, Lmaj promast 80 and RAM inhibit inactive.
For COc1ccc2c(c1)O[C@@H](c1cccc(C(F)(F)F)c1)[C@H](OC(=O)NCCc1ccc(OC)c(OC)c1)C2=O the results were CHOP inh inactive, WT yeast gro inh inactive, Lmaj promast inactive and RAM inhibit inactive.
For Cc1ccc(-c2nc3ccccc3nc2Cl)cc1 the results were CHOP inh inactive, WT yeast gro inh inactive, Lmaj promast inactive and RAM inhibit 8.4.
COc1ccc(N(C(=O)c2cnsn2)C(C(=O)NC2CCCCC2)c2ccncc2)cc1 (stereo unspecified) was read as CHOP inh inactive, WT yeast gro inh inactive, Lmaj promast 58 and RAM inhibit inactive.
